The values that follow come from PubChem BioAssay.

Calls of active or inactive are those of the source.

Test [1] relates to XIP peptide (Xip251-270) binding. Description: small-molecule binders of XIP peptide, primary screen, biochemical, small-molecule microarray, fluorescence 635/667 nm, 0.1 µg/mL protein (AID 1182). Conditions: fluorescent protein binding, 635 nm, higher = more signal, called active from +8 up or from −8 down.
Test [2] concerns XIP peptide (Xip251-270). Description: small-molecule binders of XIP peptide, primary screen, biochemical, small-molecule microarray, fluorescence 635/667 nm, 0.5 µg/mL protein (AID 1183). Conditions: small-molecule microarray binding, fluorescence 635 nm; higher = more signal.
The nature of test [3]: Plasmodium falciparum growth inhibition, primary screen, strain 3D7, DAPI fluorescence, 100 nL (AID 1184).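 Note: parasites grown inside human red blood cells in medium with human serum.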 Conditions: P. falciparum 3D7 growth, 3 d, higher = more signal.
Test [4] concerns the target Homeobox protein Hox-A13 (Mus musculus) (UniProt Q62424). Nature of the test: inhibitors of HoxA13-DNA binding, primary screen, biochemical, fluorescence polarization, labeled oligonucleotide (AID 1185). Conditions: 15 min, higher = more signal, called active from +8 up or from −8 down.

Homeobox protein Hox-A13 (Mus musculus), sequence (Q62424 whole entry, looked up): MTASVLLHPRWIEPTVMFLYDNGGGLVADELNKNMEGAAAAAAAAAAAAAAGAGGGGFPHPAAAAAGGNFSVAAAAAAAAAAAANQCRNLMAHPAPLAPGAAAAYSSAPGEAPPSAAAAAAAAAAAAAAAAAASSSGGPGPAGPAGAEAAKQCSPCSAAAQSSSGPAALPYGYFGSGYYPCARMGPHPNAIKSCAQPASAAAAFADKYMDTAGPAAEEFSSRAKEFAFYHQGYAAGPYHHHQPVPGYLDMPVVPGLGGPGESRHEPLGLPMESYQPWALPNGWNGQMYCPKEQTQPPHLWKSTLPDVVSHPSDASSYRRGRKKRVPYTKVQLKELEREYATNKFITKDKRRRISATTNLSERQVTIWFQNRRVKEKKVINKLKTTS

For the molecule `COC(=O)[C@@H]1CC[C@H](C)[C@@H](c2ccc(Br)cc2)N1C[C@H](O)CN=[N+]=[N-]`, the composite z-score is 1.12 (inactive) in test [1] and -0.135 in test [2]. Also, the z-score is -0.637 in test [3] and -2.93 (inactive) in test [4].
The matching figures for `COc1ccc2c(c1)O[C@@H](c1cccc(C(F)(F)F)c1)[C@H](O)C2=O`: 0.245 (inactive), -0.233, 0.142 and 0.16 (inactive).
The matching figures for `O=C1C2=CC[C@H]3C(=O)N(Cc4ccccc4)C(=O)[C@H]3[C@H]2[C@H](O)[C@@H]2O[C@H]12`: 0.409 (inactive), -0.194, -0.116 and -5.55 (inactive).
The like results for `C=CCOCC1CN2[C@@H](CC[C@@H](C)[C@@H]2c2ccc(Br)cc2)C(=O)O1` (some centres not stated) were, in that order, 0.0364 (inactive), -0.104, 1.72 and -0.43 (inactive).
`COc1ccc(COC(=O)NN=C2C[C@@H](O)[C@@H](O)[C@@H]3[C@@H]4C(=O)N(C[C@@H]5CCCO5)C(=O)[C@@H]4CC[C@@H]23)cc1`: the composite z-score in test [1] was -0.155 (inactive); in test [2], 0.744. Besides, the results for the z-score in test [3] and in test [4] were -0.0701 and 0.903 (inactive), respectively.
The like results for `COc1cccc([C@H](O)Cn2cc(-c3ccc(CON=C(C)C)cc3)nn2)c1` were, in that order, 0.218 (inactive), -0.851, -1.11 and -4.2 (inactive).
`CCN1C(=O)[C@H]2[C@H]3[C@H](O)[C@H](O)CC(=NOC[C@@H](O)COCc4ccco4)[C@H]3CC[C@H]2C1=O`: the composite z-score in test [1] is 0.386 (inactive); in test [2], 0.505. The results for the z-score in test [3] and in test [4] were -0.0786 and 0.366 (inactive), respectively.
`CC=CC1=C(CO)[C@H](O)[C@H]2O[C@H]2[C@@H]1O`: the composite z-score in test [1] was 0.353 (inactive); in test [2], 0.374. Also, the z-score in test [3] was 0.0425; in test [4] it was -0.101 (inactive).
`CCOC(=O)[C@H](Cc1ccccc1)NC(=O)CCC1CC(OC(=O)NCc2cccc3ccccc23)CC2(CCCC(COC(=O)NCCc3ccc(Cl)cc3)O2)O1` (some centres not stated): the composite z-score in test [1] is 0.351 (inactive); in test [2] it was 0.568. The z-score in test [3] is -1.93; in test [4], -5.98 (inactive).
The matching figures for `CCCC[C@H]1CN2[C@@H](CC[C@@H](C)[C@@H]2c2ccc(Br)cc2)C(=O)O1`: 0.977 (inactive), 0.476, -0.278 and -3.59 (inactive).
As to `COc1ccc(OC[C@H]2CN3[C@@H](CC[C@@H](C)[C@@H]3c3ccc(Br)cc3)C(=O)O2)cc1`, the composite z-score was -0.192 (inactive) in test [1] and 0.61 in test [2]. For the same molecule, the z-score was -1.32 in test [3] and -0.626 (inactive) in test [4].
The like results for `COC(=O)CC=C[C@@H](C)[C@@H](C=NOC[C@@H](C)[C@H](OCc1ccccc1)C(C)C)NS(=O)(=O)c1ccc(C)cc1` were, in that order, 0.265 (inactive), -0.0132, -0.192 and -4.05 (inactive).
The like results for `COCOc1ccc(Br)cc1C(=O)C=Cc1ccc2c(c1)OCO2` were, in that order, 0.268 (inactive), 0.627, -1.42 and -0.353 (inactive).
The like results for `O=C1[C@H]2[C@H]3[C@H](O)[C@H](O)CC(=NOC[C@@H](O)COCc4ccco4)[C@@H]3CC[C@H]2C(=O)N1C1CCCCC1` were, in that order, 0.288 (inactive), 0.306, 1.7 and -4.42 (inactive).
Turning to `CC(=O)OC[C@H]1O[C@H](CC=NOC[C@@H](O)[C@H]2O[C@@H]3OC(C)(C)O[C@@H]3[C@H]2O)C=C[C@@H]1OC(C)=O`, the composite z-score was 0.232 (inactive) in test [1] and 0.732 in test [2]. For the same molecule, the z-score in test [3] was 0.158; in test [4], -0.147 (inactive).
The like results for `COC(=O)[C@H](Cc1ccccc1)NC(=O)[C@@H](C)CO` were, in that order, -0.285 (inactive), -0.9, -1.23 and 1.16 (inactive).
As for `CCOC(=O)[C@H](Cc1ccccc1)NC(=O)CCC1CC(OC(=O)NCc2ccc3c(c2)OCO3)CC2(CCCC(COC(=O)NCCOC)O2)O1` (some centres not stated), the composite z-score in test [1] was 0.247 (inactive); in test [2] it was 0.515. For the same molecule, the z-score in test [3] is -2.09; in test [4], -3.78 (inactive).
The matching figures for `CC(CCN1CCCCc2nc(C)c(C)cc21)=NO[C@H](C)c1cn([C@@H]2COC[C@H]2O)nn1`: 0.641 (inactive), 0.382, 0.255 and -1.36 (inactive).
For the molecule `C[C@H]1C=CCC(=O)OC[C@H](C)C(=O)N2CCC[C@H]2C(=O)OC1`, the composite z-score in test [1] was 0.23 (inactive); in test [2], 0.476. The z-score was 0.878 in test [3] and -0.266 (inactive) in test [4].
The like results for `CCOC(=O)[C@H](Cc1ccccc1)NC(=O)CCC1CC(OC(=O)NCc2cccc3ccccc23)CC2(CCCC(COC(=O)NCC3CCCCC3)O2)O1` (some centres not stated) were, in that order, 1.98 (inactive), 0.357, -1.69 and -3.1 (inactive).
For `CC(C)[C@@H](OCc1ccccc1)[C@H](C)CON=C1[C@H]2CCn3c(=O)n(-c4ccccc4)c(=O)n3[C@H]2[C@H](O)[C@@H]2O[C@H]12`, the composite z-score in test [1] was -0.874 (inactive); in test [2], 0.199. Moreover, the z-score is -2 in test [3] and -5.16 (inactive) in test [4].
For the molecule `CCOC(=O)[C@H](Cc1ccccc1)NC(=O)CCC1CC(OC(=O)NCc2cccc3ccccc23)CC2(CCCC(COC(=O)NCCOc3ccccc3)O2)O1` (some centres not stated), the values for the composite z-score in test [1] and in test [2] were -0.0988 (inactive) and 0.512, respectively. Besides, the z-score in test [3] is -1.86; in test [4], -2.04 (inactive).
With `CC(CCC(=O)OC[C@H]1O[C@H](C#Cc2ccccc2)C=C[C@@H]1Oc1ccc(C)cc1)=NOC(C)CN1CCCCc2nc(C)c(C)cc21` (some centres not stated), the values for the composite z-score in test [1] and in test [2] were -0.185 (inactive) and 0.0787, respectively. The z-score was -2.06 in test [3] and -2.02 (inactive) in test [4].
